# From the supplement of paper PMC3334620
# The full ranking holds about 33,000 sequences; the median of “E-score (-0.5 to 0.5)” is about -0.041, and the highest 2% start at about 0.37. What follows is part of a selection rich in the highest values, with near analogues and random picks from the rest.
# Molecular target: T1, Ecm22 (UniProt Q05958)
# T1 sequence: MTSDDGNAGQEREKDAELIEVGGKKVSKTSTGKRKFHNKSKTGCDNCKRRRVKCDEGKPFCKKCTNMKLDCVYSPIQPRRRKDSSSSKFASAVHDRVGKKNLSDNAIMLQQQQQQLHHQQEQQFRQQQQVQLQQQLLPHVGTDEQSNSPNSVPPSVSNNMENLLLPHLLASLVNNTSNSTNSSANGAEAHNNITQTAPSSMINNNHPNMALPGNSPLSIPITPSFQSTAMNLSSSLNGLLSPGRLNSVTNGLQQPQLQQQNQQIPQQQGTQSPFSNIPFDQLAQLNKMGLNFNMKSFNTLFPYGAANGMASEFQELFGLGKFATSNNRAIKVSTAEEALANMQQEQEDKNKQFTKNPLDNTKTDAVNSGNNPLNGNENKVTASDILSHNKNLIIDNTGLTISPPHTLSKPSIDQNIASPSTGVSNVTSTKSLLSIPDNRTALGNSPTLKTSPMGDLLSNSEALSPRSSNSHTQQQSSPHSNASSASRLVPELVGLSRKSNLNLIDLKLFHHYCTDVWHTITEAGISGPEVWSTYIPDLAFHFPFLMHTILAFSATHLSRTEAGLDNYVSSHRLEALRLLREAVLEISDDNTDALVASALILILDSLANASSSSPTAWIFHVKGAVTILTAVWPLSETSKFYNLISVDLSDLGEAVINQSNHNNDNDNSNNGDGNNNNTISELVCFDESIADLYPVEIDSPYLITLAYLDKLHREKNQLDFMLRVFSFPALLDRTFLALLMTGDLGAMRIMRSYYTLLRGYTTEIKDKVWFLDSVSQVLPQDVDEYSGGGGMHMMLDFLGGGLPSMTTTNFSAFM
# Test: PBM E-score (8-mer binding enrichment) (E-score (-0.5 to 0.5)); higher = stronger / more preferred TF binding
# Conditions: protein concentration: 200 nM; construct: GST-full length
# Summary of the method: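 The E-score, a modified Wilcoxon-Mann-Whitney statistic, was computed by the Universal PBM Analysis Suite for every ungapped eight-base word pooled with its reverse complement. Scans behind it were normalised with masliner after bound GST-tagged yeast transcription factors were detected with fluorescent anti-GST. The proteins, at about 100-200 nM, had been applied to universal all-10-mer Agilent arrays made double-stranded by primer extension.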
row,Sequence,PBM E-score
1,CACTATCA,-0.0654
2,GACGCAAA,0.114
3,CACGAGTA,0.157
4,GATACGTA,0.253
5,AAGCTGGG,-0.271
6,GCCGAGAC,-0.0241
7,ATCGTTTG,0.414
8,GCCTAGCA,-0.213
9,CGTACCAA,0.444
10,CAACGATG,0.207
11,CGTTTAGC,0.464
12,GGCCACCA,-0.161
13,CCACCAAA,-0.13
14,GGTATAGA,-0.0121
15,ATGAGGTG,-0.127
16,GAGCGAGA,0.377
17,AATCTCGG,0.129
18,AAACGGCT,0.259
19,CAAGTGCA,-0.24
20,CCACTTCC,0.0365
21,CATACCCC,-0.0887
22,AAGCGCAC,0.0929

row,Sequence,PBM E-score
1,AACGATGT,0.396
2,AGTCGTAG,0.304
3,CGTTCCGA,0.444
4,ACATAGCA,-0.131
5,GTCGTAGA,0.4
6,ACCGTAGC,0.163
7,ATAGTCGC,0.146
8,GACGAGCA,0.0907
9,CGTAGTAG,0.109
10,TACGACAA,0.455
11,CCTACGAC,0.232
12,CTGGGAAC,0.132
13,TGGGTAAA,0.0399
14,CAAGGTGC,-0.235
15,CTTTACGC,0.211
16,CAGAACGC,-0.0854
17,CGCGGTAA,0.191
18,GTCTCGTA,0.461
19,GGCAGGGA,-0.148
20,ACCGACAT,0.217
21,CTACGGCC,0.018
22,GGCAACGA,0.417

row,Sequence,PBM E-score
1,ACCGGGCG,0.0784
2,CACGATTA,0.1
3,GACTTCGC,0.232
4,ATACGGGG,0.386
5,TGTACGAA,0.48
6,TACTGACA,0.0366
7,AGGAGCTA,-0.138
8,GCGAGCGA,0.31
9,CACGAAAC,0.147
10,CCTCGTCG,0.218
11,AGGAACGG,0.459
12,GTGAACGA,0.426
13,TCCGAAGA,0.0982
14,CCGAGGCA,0.0444
15,GCACGATA,0.0343
16,GACGTTCC,0.141
17,ACCCTCGT,0.449
18,AGGTATTA,-0.0627
19,CCGAGCTA,0.101
20,ATGGTTAG,-0.0935
21,ATTTCGTC,0.0861
22,AATCGTGC,0.221

row,Sequence,PBM E-score
1,CCAACGAA,0.0596
2,CCTTACTA,0.0754
3,ATAGTGCC,0.0559
4,TCGACAAA,0.178
5,GGGAACGA,0.492
6,AACGAGAA,0.424
7,GCAGTGCC,-0.179
8,TAATCCTA,0.00777
9,CGGATACC,0.0623
10,ACTCCATA,-0.195
11,AGTACGAC,0.443
12,CGTAATAA,0.247
13,CATTCGCA,0.0842
14,CACGAAGG,0.0498
15,ACGACGCC,0.33
16,GGAAACAA,0.0422
17,GGGTCGTA,0.439
18,GCCCAACC,0.0862
19,ACCACTGC,-0.25
20,GCATCGAA,0.0551
